# Reference: ChEMBL document CHEMBL3988442, “University of Dundee, Small-Polar-MMV Screening Library” (2021)
# The campaign covered roughly 48,000 compounds. About 13,000 (27%) showed an effect of 50% or more. This is one part of the list.
# Test system: Wolbachia pipientis
# Assay: Anti-Wolbachia Cell-Based Screen
# Type: functional
# Design: scale not given: in the data most compounds retested in dose-response had high values
# Conditions: 5 µM
row,Compound,Percent Effect
1,Cc1noc(C)c1CN1CC2(CCN(C(=O)c3cc[nH]n3)C2)CC1=O (centres undefined),-2.196%
2,O=C(c1ccc[nH]1)N1C[C@H]2CC[C@@H]1CN(c1ncccn1)C2,-10.43%
3,Cn1cc(C(=O)N[C@H]2CN(S(C)(=O)=O)[C@@H]3CCCO[C@H]23)cn1,0.3212%
4,CC(=O)N(Cc1noc(C2CC2)n1)C1CCN(CC2CCOCC2)C1 (centres undefined),115.6%
5,COc1c(F)cccc1C(=O)N(C)Cc1nc(-c2ccccn2)no1,-5.196%
6,CCc1cc(N2C[C@H](C3CC3)[C@@H](N)C2)nc(N2CCCC2)n1,13.06%
7,CCn1cc(CN2CCC(N3CCC(O)CC3)CC2)cc1C#N,0%
8,COc1cccc(CN(Cc2ccco2)Cc2[nH]cnc2C)c1.O=C(O)CC(O)(CC(=O)O)C(=O)O,156.3%
9,COc1ccccc1Cc1cc(O)nc(NC(C)CN(C)C)n1 (centres undefined),91.33%
10,CC(C)c1cc(C2CCCN2C(=O)CN2C(=O)OC(C)(C)C2=O)no1 (centres undefined),116.9%
11,CCNC(c1cccnc1)c1ccc(F)c(C)c1 (centres undefined),95.54%
12,Cc1nc2c(c(N(C)C)n1)CCN(C(=O)c1ccc(N)nc1)C2,84.83%
13,CCCN(C)C(=O)c1cc(S(=O)(=O)NCC)ccc1C,-9.376%
14,O=C(c1cccnc1)N1C[C@@H]2CN(CCN3CCCC3)C(=O)[C@@H]2C1,-1.372%
15,O=S(=O)(c1ccc(F)cc1Cl)N1CCCC1c1ccncc1 (centres undefined),106.2%
16,Cc1cnn(Cc2cc(F)ccc2F)c1NC(=O)CNC(=O)C1CC1,-28.4%
17,O=C(c1ccc[nH]1)N1CC2(CCN(c3ncccn3)C2)C1,-13.43%
18,Cc1nc(C(C)C)sc1C(=O)NCCn1ccnc1,18.45%
19,CCC(CO)N(Cc1ccco1)C(=O)c1ccccc1SC (centres undefined),-1.914%
20,CC(C)c1cc(C(=O)N(c2ccc(F)cn2)C2CCOCC2)on1,-4.853%
21,CNc1cc(CNC(=O)c2cccnc2)nc(-c2ccncc2)n1,94.55%
22,CNC(=O)[C@H]1C[C@@H]2CN(C(=O)c3ccsc3)C[C@@H]2N1S(C)(=O)=O,104.8%

row,Compound,Percent Effect
1,CCc1ccc(S(=O)(=O)Nc2cnc(N3CCOCC3)nc2)cc1,1.019%
2,COCc1ncc(CN2CC(Oc3c(C)cccc3C)C2)cn1,2.359%
3,CCn1nc(CNC(=O)C2CCCN(C(=O)COC)C2)c2ccccc21 (centres undefined),-19.96%
4,CC(C)(N)c1cn(C2CCN(C(=O)CCC3CCCCC3)CC2)nn1,-21.08%
5,CC(C)c1ccc(CNC(C)c2ccc(S(C)(=O)=O)cc2)cc1 (centres undefined),0.134%
6,CCn1c(CN2CCC(O)(c3ccc4c(c3)OCO4)CC2)cnc1SC.O=C(O)CC(O)(CC(=O)O)C(=O)O,113.8%
7,Cc1cc(C(=O)N(CC(=O)O)CC(C)C)ccc1F,96.02%
8,COc1cccc(CNCc2nnc3n2CC(C(F)(F)F)CC3)c1 (centres undefined),-16.12%
9,CN(C)c1ncccc1CNC(=O)N1CCCC1c1ccsc1 (centres undefined),-3.064%
10,CCNC(=O)N(Cc1cccc(OC)c1)C1CCC(O)CC1 (centres undefined),-8.682%
11,CC(C)(CNC(=O)c1ccc(Cl)o1)NC(=O)OC(C)(C)C,-6.326%
12,COCCN1CCC2(C1)c1ccccc1S(=O)(=O)N2C.O=C(O)C(F)(F)F (centres undefined),90.85%
13,Cc1cnn(CC2CN(CC(=O)NCc3ccccn3)CCO2)c1 (centres undefined),-0.3283%
14,Cc1nn(C)c(N2CCOCC2)c1CNCc1ccnc(N(C)C)c1,-0.1268%
15,c1cnnc(N[C@@H]2CC[C@@H]3CN(Cc4c[nH]c5ccccc45)C[C@@H]32)c1,81.26%
16,CCn1cc(N2Cc3nc(N4CCN(C)CC4)ncc3C2=O)cn1,-2.562%
17,CNS(=O)(=O)c1cccc(CNc2ccc(C(F)(F)F)nn2)c1,12.46%
18,CSCc1noc(CNC(=O)c2cc(C)c(C)[nH]c2=O)n1,-3.67%
19,CN(Cc1cccs1)C(=O)CS(=O)(=O)Cc1ccc(Cl)c(Cl)c1,0.1099%
20,O=C(O)C(F)(F)F.O=c1cccnn1CC1CN(Cc2ccsc2)Cc2nccn2C1 (centres undefined),13.39%
21,CN1C[C@@H](NC(=O)CC(C)(C)C)C[C@H]1c1nc(-c2cnccn2)no1,-6.894%
22,COc1ccc(C2C3=C(COC3=O)Nc3[nH]nc(C)c32)cc1OC (centres undefined),3.297%

row,Compound,Percent Effect
1,CCn1nc(CC(C)C)cc1C(=O)NCC(F)(F)F,127.5%
2,COCCn1ccc(NC(=O)Nc2ccccc2)n1,3.766%
3,O=C(NCc1csc(Br)c1)c1cnccn1,122.2%
4,CC(C)c1nc(CCN(C)c2nccc(N3CCCC(O)C3)n2)no1 (centres undefined),96.48%
5,CCCc1cncnc1N1CCC(NCc2ccc(O)cc2)CC1,-4.089%
6,Cc1cnccc1N1CCN(c2nccc(CCC(F)(F)F)n2)CC1,13.49%
7,Cn1nc(C2CCCC2)c(-c2ccc3c(c2)OCO3)c1N,-8.229%
8,CC(C)c1cc(N2CCSCC2)n2nccc2n1,-0.2231%
9,COCc1nc(CN2CCN(c3ccc(OC)cc3)C(=O)C2C)no1 (centres undefined),94.02%
10,COc1cccc2c1N(C(=O)c1ccc(C)nc1)CCC2,2.178%
11,Cc1cnc(CNC(=O)NCCOc2ncccc2Cl)s1,0.4061%
12,CCCn1nccc1-c1cnc(CC2CCN(C(C)=O)C2)cn1 (centres undefined),102.9%
13,Cc1nc(C)c(C(=O)N2CCc3nc4c(C)csc4c(=O)n3CC2)s1.Cl,93.57%
14,CC(C)OC(=O)N1CCC(Cc2cccc(C(N)=O)c2)C1 (centres undefined),0.346%
15,COC(=O)CC(NC(=O)CCCn1cccn1)c1ccc(Cl)cc1 (centres undefined),-43.24%
16,Cn1c(CN2CCCCC2)nnc1C1CCCN(C(=O)CCC(N)=O)C1 (centres undefined),11.64%
17,Cc1cc(F)ccc1OC1(C(=O)O)CCN(Cc2ccncc2)CC1,7.519%
18,COC(=O)c1cccc(CN(C)C(C)c2ccccn2)c1 (centres undefined),109%
19,O=C(O)C1(Oc2ccc3ccccc3c2)CCN(c2ncccn2)CC1,-9.781%
20,O=C(CN1CCN(c2ccccc2F)CC1)Nc1ccc(Cl)cn1,4.247%
